Drawing on paper PMC7862700, “An all-to-all approach to the identification of sequence-specific readers for epigenetic DNA modifications on cytosine”, this text covers binding signal for seven sequences.

Assay in all cases: DAPPL (digital affinity profiling via proximity ligation, sequencing); 10 mM Tris-HCl pH 7.5, 50 mM NaCl, 1 mM DTT, 4% glycerol, room temperature, 30 min; GST-TFs on glutathione beads, 16-mer random dsDNA library, 0.1% formaldehyde crosslink after washing; high values mean tight binding
What all share (conditions): protein: recombinant; tags: N-terminal GST; dsDNA, one strand shown

One experiment has as its target T1, FLI1 (Homo sapiens, UniProt Q01543 1-452).
T1 sequence: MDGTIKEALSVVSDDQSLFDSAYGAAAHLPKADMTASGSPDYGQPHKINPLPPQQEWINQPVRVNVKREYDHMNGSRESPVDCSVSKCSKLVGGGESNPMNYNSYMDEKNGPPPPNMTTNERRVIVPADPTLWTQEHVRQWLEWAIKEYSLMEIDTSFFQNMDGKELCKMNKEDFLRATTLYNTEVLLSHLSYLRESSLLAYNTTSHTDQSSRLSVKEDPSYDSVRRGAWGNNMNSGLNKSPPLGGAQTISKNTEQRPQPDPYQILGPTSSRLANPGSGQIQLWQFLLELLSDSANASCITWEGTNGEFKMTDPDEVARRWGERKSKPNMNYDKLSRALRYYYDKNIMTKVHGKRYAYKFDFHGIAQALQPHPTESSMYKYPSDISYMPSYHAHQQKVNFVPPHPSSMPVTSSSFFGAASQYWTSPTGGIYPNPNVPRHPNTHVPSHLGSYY
A digest of the protocol: (§1)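 Binding signal is given per hexamer as its read frequency for a factor divided by its frequency in the tag-only sample. GST-fused human transcription factors were expressed in yeast, captured on glutathione beads, barcoded with DNA and pooled with that sample, then incubated with 200 nmole of a 16-mer random double-stranded DNA library in Tris/NaCl/DTT/glycerol buffer for 30 min at room temperature. The pools were then washed, crosslinked, proximity-ligated, amplified by PCR and sequenced on an Illumina NextSeq500.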

The target in a further experiment is T2, ELK1 (Homo sapiens, UniProt P19419 1-428).
T2 sequence: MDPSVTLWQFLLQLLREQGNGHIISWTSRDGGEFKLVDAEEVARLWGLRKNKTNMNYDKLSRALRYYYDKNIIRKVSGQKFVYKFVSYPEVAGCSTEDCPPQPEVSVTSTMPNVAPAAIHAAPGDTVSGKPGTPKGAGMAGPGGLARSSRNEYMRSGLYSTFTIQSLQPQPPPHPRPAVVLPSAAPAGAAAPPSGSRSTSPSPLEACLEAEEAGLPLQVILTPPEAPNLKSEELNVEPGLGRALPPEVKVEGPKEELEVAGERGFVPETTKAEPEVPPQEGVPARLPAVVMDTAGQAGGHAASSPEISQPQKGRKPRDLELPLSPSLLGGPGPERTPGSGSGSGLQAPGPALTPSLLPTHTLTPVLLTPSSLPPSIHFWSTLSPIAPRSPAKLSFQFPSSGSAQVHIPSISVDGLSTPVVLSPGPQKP
A digest of the protocol: as §1

Another experiment concerns the target T3, GABPA (Homo sapiens, UniProt Q06546 1-454).
T3 sequence: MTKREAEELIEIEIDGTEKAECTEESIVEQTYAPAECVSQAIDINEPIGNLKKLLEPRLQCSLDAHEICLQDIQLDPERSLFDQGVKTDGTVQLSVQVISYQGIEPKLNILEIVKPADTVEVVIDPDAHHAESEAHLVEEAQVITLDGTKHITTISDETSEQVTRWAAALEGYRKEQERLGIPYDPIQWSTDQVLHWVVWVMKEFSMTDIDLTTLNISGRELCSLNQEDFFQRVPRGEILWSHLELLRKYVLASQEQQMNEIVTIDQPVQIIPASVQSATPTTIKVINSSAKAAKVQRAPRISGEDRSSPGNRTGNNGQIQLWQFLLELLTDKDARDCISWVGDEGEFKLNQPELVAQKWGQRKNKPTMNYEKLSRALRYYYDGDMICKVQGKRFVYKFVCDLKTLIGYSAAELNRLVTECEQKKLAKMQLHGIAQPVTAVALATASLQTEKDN
A digest of the protocol:
as §1

The next experiment addresses T4, ERG (Homo sapiens, UniProt P11308 1-479).
T4 sequence: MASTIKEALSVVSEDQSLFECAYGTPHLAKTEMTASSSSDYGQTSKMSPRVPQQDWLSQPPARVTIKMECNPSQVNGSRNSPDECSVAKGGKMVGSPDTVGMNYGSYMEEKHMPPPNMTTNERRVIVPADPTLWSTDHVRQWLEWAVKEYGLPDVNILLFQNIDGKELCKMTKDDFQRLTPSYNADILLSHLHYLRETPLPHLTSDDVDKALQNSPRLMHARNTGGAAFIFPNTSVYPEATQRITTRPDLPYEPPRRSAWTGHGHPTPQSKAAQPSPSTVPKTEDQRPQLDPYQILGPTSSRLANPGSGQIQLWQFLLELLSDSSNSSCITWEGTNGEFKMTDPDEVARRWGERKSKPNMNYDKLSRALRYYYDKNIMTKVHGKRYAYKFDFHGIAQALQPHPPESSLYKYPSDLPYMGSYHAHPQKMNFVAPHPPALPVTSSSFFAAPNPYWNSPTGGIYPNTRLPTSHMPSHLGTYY
A digest of the protocol: as §1

The target in the next experiment is ELF1 (Homo sapiens, UniProt P32519 1-619). A digest of the protocol: as §1
A further experiment addresses T5, EHF (Homo sapiens, UniProt Q9NZC4 1-300).
T5 sequence: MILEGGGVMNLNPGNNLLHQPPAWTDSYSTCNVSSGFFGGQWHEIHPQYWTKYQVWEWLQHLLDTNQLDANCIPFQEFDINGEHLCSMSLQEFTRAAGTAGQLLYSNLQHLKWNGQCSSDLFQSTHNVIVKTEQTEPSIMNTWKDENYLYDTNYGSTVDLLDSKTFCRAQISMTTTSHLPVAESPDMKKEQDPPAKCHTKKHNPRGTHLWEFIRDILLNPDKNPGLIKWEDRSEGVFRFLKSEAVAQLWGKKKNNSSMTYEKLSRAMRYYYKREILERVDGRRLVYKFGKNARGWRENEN
A digest of the protocol:
as §1

In another experiment the target is SPI1 (Homo sapiens, UniProt P17947 1-270). A digest of the protocol:
as §1

A further experiment has as its target SPIB (Homo sapiens, UniProt Q01892 1-262). A digest of the protocol: as §1
In another experiment the target is T6, ELK3 (Homo sapiens, UniProt P41970 1-407).
T6 sequence: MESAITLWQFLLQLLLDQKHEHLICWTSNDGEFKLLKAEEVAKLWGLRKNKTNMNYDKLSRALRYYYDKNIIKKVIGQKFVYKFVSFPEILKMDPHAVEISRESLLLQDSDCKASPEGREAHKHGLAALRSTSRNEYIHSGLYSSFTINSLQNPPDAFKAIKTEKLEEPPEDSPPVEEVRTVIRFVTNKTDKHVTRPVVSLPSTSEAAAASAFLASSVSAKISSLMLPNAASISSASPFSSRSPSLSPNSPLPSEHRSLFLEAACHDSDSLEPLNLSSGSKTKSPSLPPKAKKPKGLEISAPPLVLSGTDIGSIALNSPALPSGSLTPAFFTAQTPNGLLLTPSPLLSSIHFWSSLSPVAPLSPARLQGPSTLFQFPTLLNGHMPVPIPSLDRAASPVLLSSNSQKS
A digest of the protocol:
as §1

Chain of ELF1 (P32519 whole entry): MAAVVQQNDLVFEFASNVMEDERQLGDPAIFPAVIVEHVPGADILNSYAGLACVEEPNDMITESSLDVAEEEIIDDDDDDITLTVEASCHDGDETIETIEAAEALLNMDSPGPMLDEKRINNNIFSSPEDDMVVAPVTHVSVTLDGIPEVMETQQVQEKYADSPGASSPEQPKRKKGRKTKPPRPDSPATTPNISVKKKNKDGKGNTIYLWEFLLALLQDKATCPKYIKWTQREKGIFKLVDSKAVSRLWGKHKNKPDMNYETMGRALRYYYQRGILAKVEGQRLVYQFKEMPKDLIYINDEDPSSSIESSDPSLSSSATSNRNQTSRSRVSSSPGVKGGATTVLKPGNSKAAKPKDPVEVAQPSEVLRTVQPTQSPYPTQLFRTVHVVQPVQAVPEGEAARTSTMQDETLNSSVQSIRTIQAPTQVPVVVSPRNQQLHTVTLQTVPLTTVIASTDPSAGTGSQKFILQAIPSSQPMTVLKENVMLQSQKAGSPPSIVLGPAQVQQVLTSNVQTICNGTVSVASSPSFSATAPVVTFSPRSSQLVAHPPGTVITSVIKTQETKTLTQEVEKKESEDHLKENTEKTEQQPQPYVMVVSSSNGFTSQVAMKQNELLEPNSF
Chain of SPIB (Q01892 whole entry): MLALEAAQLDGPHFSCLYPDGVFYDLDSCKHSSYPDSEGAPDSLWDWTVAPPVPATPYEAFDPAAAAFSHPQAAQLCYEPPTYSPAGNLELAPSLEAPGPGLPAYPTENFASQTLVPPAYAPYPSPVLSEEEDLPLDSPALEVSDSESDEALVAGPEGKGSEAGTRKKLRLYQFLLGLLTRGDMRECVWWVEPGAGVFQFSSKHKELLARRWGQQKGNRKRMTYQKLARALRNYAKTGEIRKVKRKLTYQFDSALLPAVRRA

In the case of AATAAG, the binding signal is 1.22 fold enrichment (6-mer frequency, TF over GST control) in the experiment with FLI1; 1.21 fold enrichment (6-mer frequency, TF over GST control) in the experiment with ELK1; 1.31 fold enrichment (6-mer frequency, TF over GST control) with GABPA; 1.37 fold enrichment (6-mer frequency, TF over GST control) in the experiment with ERG; 1.24 fold enrichment (6-mer frequency, TF over GST control) with ELF1; 1.22 fold enrichment (6-mer frequency, TF over GST control) with EHF. Moreover, the binding signal with SPI1 was 1.27 fold enrichment (6-mer frequency, TF over GST control); in the experiment with SPIB, 1.3 fold enrichment (6-mer frequency, TF over GST control); with ELK3, 1.23 fold enrichment (6-mer frequency, TF over GST control).

Turning to CTACTT, the binding signal is 1.85 fold enrichment (6-mer frequency, TF over GST control) with FLI1; 1.77 fold enrichment (6-mer frequency, TF over GST control) with ELK1; 1.72 fold enrichment (6-mer frequency, TF over GST control) in the experiment with GABPA; 1.96 fold enrichment (6-mer frequency, TF over GST control) with ERG; 1.85 fold enrichment (6-mer frequency, TF over GST control) with ELF1; 1.92 fold enrichment (6-mer frequency, TF over GST control) in the experiment with EHF. For the same sequence, the binding signal was 2.05 fold enrichment (6-mer frequency, TF over GST control) with SPI1; 1.96 fold enrichment (6-mer frequency, TF over GST control) in the experiment with SPIB; 1.88 fold enrichment (6-mer frequency, TF over GST control) in the experiment with ELK3.

Regarding TATTCA, the binding signal was 1.31 fold enrichment (6-mer frequency, TF over GST control) with FLI1; 1.26 fold enrichment (6-mer frequency, TF over GST control) with ELK1; 1.23 fold enrichment (6-mer frequency, TF over GST control) with GABPA; 1.29 fold enrichment (6-mer frequency, TF over GST control) in the experiment with ERG; 1.38 fold enrichment (6-mer frequency, TF over GST control) with ELF1; 1.32 fold enrichment (6-mer frequency, TF over GST control) with EHF. For the same sequence, the binding signal in the experiment with SPI1 was 1.29 fold enrichment (6-mer frequency, TF over GST control); in the experiment with SPIB, 1.27 fold enrichment (6-mer frequency, TF over GST control); with ELK3 it was 1.35 fold enrichment (6-mer frequency, TF over GST control).

For the sequence CTCGAC, the binding signal is 1.49 fold enrichment (6-mer frequency, TF over GST control) with FLI1; 1.47 fold enrichment (6-mer frequency, TF over GST control) with ELK1; 1.53 fold enrichment (6-mer frequency, TF over GST control) in the experiment with GABPA; 1.47 fold enrichment (6-mer frequency, TF over GST control) with ERG; 1.53 fold enrichment (6-mer frequency, TF over GST control) with ELF1; 1.46 fold enrichment (6-mer frequency, TF over GST control) in the experiment with EHF. In addition, the binding signal was 1.34 fold enrichment (6-mer frequency, TF over GST control) with SPI1; 1.33 fold enrichment (6-mer frequency, TF over GST control) in the experiment with SPIB; 1.36 fold enrichment (6-mer frequency, TF over GST control) with ELK3.

Take ACTACG: the binding signal with FLI1 was 1.33 fold enrichment (6-mer frequency, TF over GST control); in the experiment with ELK1, 1.28 fold enrichment (6-mer frequency, TF over GST control); with GABPA, 1.32 fold enrichment (6-mer frequency, TF over GST control); with ERG, 1.24 fold enrichment (6-mer frequency, TF over GST control); with ELF1, 1.34 fold enrichment (6-mer frequency, TF over GST control); with EHF, 1.36 fold enrichment (6-mer frequency, TF over GST control). Also, the binding signal with SPI1 is 1.26 fold enrichment (6-mer frequency, TF over GST control); with SPIB, 1.47 fold enrichment (6-mer frequency, TF over GST control); with ELK3, 1.32 fold enrichment (6-mer frequency, TF over GST control).

For the sequence ATATTA, the binding signal in the experiment with FLI1 is 1.08 fold enrichment (6-mer frequency, TF over GST control); with ELK1, 1.11 fold enrichment (6-mer frequency, TF over GST control); with GABPA it was 1.12 fold enrichment (6-mer frequency, TF over GST control); with ERG, 1.09 fold enrichment (6-mer frequency, TF over GST control); in the experiment with ELF1, 1.16 fold enrichment (6-mer frequency, TF over GST control); in the experiment with EHF it was 1.08 fold enrichment (6-mer frequency, TF over GST control). Further, the binding signal in the experiment with SPI1 was 1.03 fold enrichment (6-mer frequency, TF over GST control); with SPIB, 1.16 fold enrichment (6-mer frequency, TF over GST control); in the experiment with ELK3 it was 1.13 fold enrichment (6-mer frequency, TF over GST control).

On to TAGTTC, for which the binding signal was 1.47 fold enrichment (6-mer frequency, TF over GST control) with FLI1; 1.41 fold enrichment (6-mer frequency, TF over GST control) in the experiment with ELK1; 1.28 fold enrichment (6-mer frequency, TF over GST control) with GABPA; 1.45 fold enrichment (6-mer frequency, TF over GST control) with ERG; 1.37 fold enrichment (6-mer frequency, TF over GST control) with ELF1; 1.3 fold enrichment (6-mer frequency, TF over GST control) with EHF. The binding signal in the experiment with SPI1 was 1.43 fold enrichment (6-mer frequency, TF over GST control); with SPIB, 1.51 fold enrichment (6-mer frequency, TF over GST control); in the experiment with ELK3, 1.15 fold enrichment (6-mer frequency, TF over GST control).
